Results filed as inconclusive are left out. Entries that show only a call come without a potency. The source made the active and inactive calls. Calls follow the shape of the dose curve; as a rule, active = well fitted cell-killing curve with a large enough effect; inconclusive = small, poorly fitted or top-dose-only effect, or effect the other way; inactive = flat fitted curve, though single readings scatter.
What was measured:
Experiment in all cases: Primary qHTS to identify gynecologic anti-cancer compounds using libraries of approved drugs and bioactive compounds (AID 1345084); also: nearly all actives have a fitted effect of over 55% in size
Details in all cases: Gynecologic cancer cell panel viability, ATPlite luminescence, 48 h; series mostly up to 57.5 µM
PA-1 = test system: PA-1
Procedure, shortened: (§1)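 Cells, 1,000 per well, were allowed to settle for 16 h at 37 C before compound addition. Five concentrations were tested for 48 h, and viability was read by ATPlite luminescence after 15 min at room temperature.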

SKOV3 = test system: SKOV3
Procedure, shortened: as §1

Tov112D = test system: Tov112D
Procedure, shortened: as §1

Tov-21-G = test system: Tov-21-G
Procedure, shortened: as §1
Potency is read from the fitted curve at half-maximal effect.

Row | SMILES | Potency (PA-1) | Potency (SKOV3) | Potency (Tov112D) | Potency (Tov-21-G)
1 | C=C1C(=O)OC2/C=C(\CO)CC/C=C(\C=O)C(OC)C(OC(=O)C(C)CC)C12 (configuration not stated) | inactive | inactive | inactive | –
2 | CC[C@@H](C)Nc1cc(C(=O)NC2CC3CCC(C2)N3c2ccc(C(=O)C3CC3)cn2)c(C)cc1C(N)=O (some centres not stated) | 0.355 µM (active) | – | – | 0.398 µM (active)
3 | C#Cc1cccc(Nc2nc3cc(C(=O)O)ccc3c3cncnc23)c1 | 3.55 µM (active) | inactive | inactive | –
4 | CCOC(=O)N1CCC(CN(Cc2ccc(Cl)cc2)Cc2ccc([N+](=O)[O-])s2)C1 (configuration not stated) | inactive | – | – | inactive
5 | NC(=O)CCCSc1nc(N)nc(-c2c(Cl)cc3c4c(cccc24)COC3)n1 | 0.891 µM (active) | – | – | 1 µM (active)
6 | O=C(NCCCNC(=O)c1ccc[nH]c1=O)c1cc(-c2ccccc2)on1 | 8.91 µM (active) | inactive | inactive | –
7 | COc1ccc(-c2ccc3c(N4CCOCC4C)nc(N4CCOCC4C)nc3n2)cc1CO (configuration not stated) | 0.282 µM (active) | – | – | 0.251 µM (active)
8 | C=C1CC(=O)C2OC2(C)CC2OC(=O)C(=C)C2C(O)C1OC(=O)/C(C)=C\C (configuration not stated) | inactive | inactive | inactive | –
9 | CCCc1cc(C)[nH]c(=O)c1CNC(=O)c1cc(-c2ccnc(N3CCN(C)CC3)c2)cc2c1cnn2C(C)C | 25.1 µM (active) | – | – | 31.6 µM (active)
10 | CC[C@H](C)/C=C(C)/C=C/C1=CC2=CC(=O)[C@]3(C)OC(=O)[C@@H](C(C)=O)[C@@H]3C2=CO1 | inactive | inactive | inactive | –
11 | COc1cc(O)c2c(c1)/C=C/C[C@H](O)[C@H](O)C(=O)/C=C\C[C@H](C)OC2=O | 14.1 µM (active) | – | – | 17.8 µM (active)
